# According to PubChem BioAssay (NCATS):
# Records with an inconclusive call do not appear. Entries that show only a call come without a potency. A number with no mark means an inactive call. Active and inactive are the calls of the source. Calls come from the whole dose curve; as a rule, active = well fitted inhibition curve with a large enough effect; inconclusive = small, poorly fitted or top-dose-only effect; inactive = flat fitted curve, though single readings scatter. *1 amine or outer side, *2 acyl side, *3 side chain or, on linkers, in order; H or OH if unused. Where a SMILES comes first, the peptide text is derived from it. [ ]: non-standard residue; d: D form. X13 = O=C(C(CC(O)CO)O[*:1])[*:2]; NMeV = CN[CH](C(=O)O)C(C)C; NMeA = CN[CH](C)C(=O)O; βAla = NCCC(=O)O
# Experiment: P-glycoprotein substrates identified in KB-8-5-11 adenocarcinoma cell line, qHTS therapeutic library screen (AID 1346987); note: nearly all actives have a fitted effect of over 65% in size
# Settings: KB-8-5-11 (P-gp overexpressing) viability, CellTiter-Glo, 72 h; series mostly up to 44.5 µM
# Summary of the method: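 In this qHTS, P-gp-rich KB-8-5-11 cells received library compounds across a concentration range. Viability was quantified by luminescence after 72 h at 37 degree C.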
SMILES,Potency,"activity change, negative = cytotoxicity",outcome
CCC(CC)CC1(C(=O)Nc2ccccc2SC(=O)C(C)C)CCCCC1,inactive,–,–
CC(O)C(O)/C=C/C=C/C(=O)O[C@@H]1C=C(C(=O)O)[C@](O)(CO)[C@@]2(C)CCCC(C)(C)[C@H]12 (stereo not given in full),inactive,–,–
CC(C(=O)Nc1cc(C#N)ccc1CCCC(=O)O)c1ccc(F)c2ccccc12 (stereo not given),inactive,–,–
CC(O)C(=O)/C=C/C=C/C(=O)OC1C=C2COC(=O)C2(O)C2(C)CCCC(C)(C)C12 (stereo not given),inactive,–,–
C[C@@H]1O[C@@H](O[C@H]2[C@H](OC(=O)[C@]34CCC(C)(C)C[C@H]3C3=CCC5[C@@]6(C)C[C@@H](O)[C@@H](O)[C@@](C)(CO)C6[C@H](O)C[C@@]5(C)[C@]3(C)CC4)OC[C@H](O)[C@@H]2O)[C@H](O)[C@H](O)[C@H]1O[C@@H]1OC[C@@H](O)[C@H](O[C@H]2O[C@H](C)[C@@H](O)[C@H](O)[C@@H]2O)[C@H]1O (stereo not given in full),–,2.85% [at 9.29 µM],–
C=C1C(O)C(OC(=O)c2ccccc2)C2C(C)(C(=O)O)CCCC2(C)C1CC/C(C)=C\CO (stereo not given),inactive,–,–
CC1=CC(=O)CC(C)(C)C1CCC(C)O[C@@H]1O[C@H](CO)[C@@H](O)[C@H](O)[C@H]1O (stereo not given in full),inactive,–,–
CC1CCC2C(C(=O)O)=CC3(O)CC(C)(C)CC123 (stereo not given),inactive,–,–
CCC(C)C1NC(=O)C2CCCN2C(=O)C(CC(O)CO)OC(=O)CCNC(=O)C(C)N(C)C(=O)C(C(C)C)N(C)C1=O (stereo not given) (cyclo([X13]PI[NMeV][NMeA][βAla]); configuration not given here),inactive,–,–
C[C@]12CCC[C@](C)(C(=O)O)C1[C@@H](O)[C@@H](O)C13CC(CCC12)C(CO)(O[C@@H]1O[C@H](CO)[C@@H](O)[C@H](O)[C@H]1O)C3 (stereo not given in full),inactive,–,–
C=CC(C)(O)CC/C=C(\C)C(=O)O[C@@H]1[C@@H](O)[C@H](OC(C)(C=C)CC/C=C(\C)C(=O)O)O[C@H](CO)[C@H]1OC(=O)/C(C)=C/CCC(C)(O)C=C (stereo not given in full),inactive,–,–
O=C(O)c1ccnc(-c2cc(C(=O)NCCc3ccccc3)ccn2)c1,inactive,–,–
O=C(Cc1ccccc1)OC[C@H]1O[C@H](O[C@H]2O[C@H](CO)[C@@H](O)[C@H](O)[C@H]2O)[C@H](O)[C@@H](O)[C@@H]1O,inactive,–,–
C=C1CC[C@]2(C(=O)O[C@@H]3O[C@H](CO)[C@@H](O)[C@H](O)[C@H]3O)CC[C@]3(C)C(=CCC4[C@@]5(C)C[C@H](O)[C@@H](O[C@@H]6O[C@H](C(=O)O)[C@@H](O)[C@H](O)[C@H]6O)[C@](C)(C=O)C5CC[C@]43C)C2C1 (stereo not given in full),–,–,inactive [at 9.29 µM]
CC1(C)CC[C@]2(C(=O)O)[C@H](O)C[C@]3(C)C(=CCC4[C@@]5(C)CC[C@H](O[C@@H]6OC[C@@H](O)[C@H](O)[C@H]6O)[C@@](C)(C(=O)O)C5CC[C@]43C)[C@@H]2C1 (stereo not given in full),inactive,–,–
C[C@@H]1O[C@@H](O[C@@H]2[C@@H](O)[C@H](O[C@H]3[C@H](O[C@H]4CC[C@@]5(C)C(CC[C@]6(C)C5CC=C5[C@@H]7CC(C)(C)CC[C@]7(C(=O)O[C@@H]7O[C@H](CO)[C@@H](O)[C@H](O)[C@H]7O)CC[C@]56C)C4(C)C)O[C@H](C(=O)O)[C@@H](O)[C@@H]3O)OC[C@H]2O)[C@H](O)[C@H](O)[C@H]1O (stereo not given in full),–,6.37% [at 9.29 µM],–
COc1c(C)c(OCC=C(C)C)cc2c1CNC2=O,inactive,–,–
COc1ccc(C(=O)OC2C3C=COC(OC4OC(CO)C(O)C(O)C4O)C3C3(CO)OC23)cc1OC (stereo not given),inactive,–,–
C[C@H]1/C=C/C=C/C=C/C=C/C=C/[C@@H](O)[C@H](C(=O)O)[C@H](O)C[C@H](O)CCC[C@H](O)C[C@H](O)C[C@H](O)[C@@H](C)C(=O)O[C@@H]1C,inactive,–,–
CC(C)c1ccc2c(c1)C(O)CC1C(C)(CO)CCCC21C (stereo not given),inactive,–,–
C[C@H]1CC[C@H]2[C@@H](C=C[C@@](C)(O)[C@]2(C)C(=O)CCO)C1,inactive,–,–
COc1cn(-c2ccc(-n3cccn3)cc2F)nc(-c2ccnn2-c2ccccc2)c1=O,inactive,–,–
CC1(O)CC(O)C2C(C(=O)O)=COC(OC3OC(CO)C(O)C(O)C3OC(=O)/C=C/c3ccc(O)cc3)C21 (stereo not given),inactive,–,–
CC(=O)NC1C(OC2CCC3(C)C(CCC4(C)C3CC=C3C5CC(C)(C)CCC5(C(=O)O)C(O)CC34C)C2(C)C)OC(CO)C(O)C1O (stereo not given),inactive,–,–
CC1(C)C[C@H]2C=C(C=O)[C@]3(C(=O)O)C[C@]3(C)[C@H]2C1,inactive,–,–
